# Source: PubChem (several laboratories)
# IEC-6 tox: counter-screen for KLF5 inhibitors: cytotoxicity in IEC-6 cells. IEC-6 cytotoxicity, luminescence viability. inhibition, % at 5 µM. 0.78% of 290,000 active. AID 1825; in the data active means inhibition above about 22%;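 further: 0% = plate median of test compound wells and 100% = cytotoxic reference compound wells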
# APP 5UTR inh: APP translation inhibition; inhibition, % at 2 µM; SH-SY5Y APP 5'UTR-luciferase reporter, luminescence; 0.82% of 190,000 active;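 active means inhibition above a set limit, derived from the sample mean plus 3 SD, cut at about 45% in these data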
# Ba/F3 V617F tox: loss of viability in JAK2V617F-driven Ba/F3 cells; Ba/F3 EpoR-JAK2V617F viability, ATP luminescence; inhibition, % at 5.6 µM; 1.1% of 220,000 active;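 active means inhibition above the campaign mean plus 3 SD over all tested compounds, cut at about 24% in these data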;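 further: cytokine-independent growth of Ba/F3 cells driven by EpoR plus mutant JAK2; 0% = DMSO-treated cells and 100% = JAK inhibitor I control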
# KLF5 inh: suppresses KLF5 promoter-driven expression | inhibition, % at 5 µM | DLD-1 KLF5 promoter-luciferase reporter, luminescence | 0.23% of 290,000 active;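 active means inhibition above a per-plate limit of that plate's mean compound inhibition plus 3 SD, cut at about 60% in these data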;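 further: 0% = DMSO wells and 100% = LY294002 at 200 µM; higher means less KLF5 promoter-driven luciferase light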
# aSyn 5UTR inh: MLPCN primary screen, SNCA 5' untranslated region; alpha-synuclein 5'UTR reporter, inhibitor activity; inhibition, % (tested at 7.5 µM); 0.82% of 300,000 active; in the data active means inhibition above about 60%;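 further: H4 neuroglioblastoma cells stably carrying SNCA 5'UTR luciferase fusion; 0% = DMSO wells and 100% = positive control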
# BaF3 parental: reduces parental Ba/F3 cell viability, JAK2V617F counter-screen; CellTiter-Glo ATP luminescence; inhibition, % at 5.6 µM; 1.1% of 220,000 active;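 active means inhibition above a per-campaign cutoff, the mean inhibition of all tested compounds plus 3 SD, cut at about 27% in these data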;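 further: 0% = DMSO wells and 100% = JAK Inhibitor I control wells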
# An asterisk follows results filed as active; . = not tested or not shown. Shown are actives, neighbours in structure and some others; about 2.2% of the full set was active somewhere.
SMILES,IEC-6 tox,APP 5UTR inh,Ba/F3 V617F tox,KLF5 inh,aSyn 5UTR inh,BaF3 parental
O=C(N/N=C/c1ccccc1)c1[nH]c2ccc(Br)cc2c1-c1ccccc1,-4.9,88.5*,-2.2,7.1,9.3,0.1
C[n+]1c2n(c3ccccc31)N=C(c1ccccc1)CS2,3.8,-2.4,90.8*,-40.2,-47.8,68.3*
O=C(N/N=C/c1ccc([N+](=O)[O-])o1)c1cc2ccccc2o1,-11.5,.,2.1,-0.5,65.8*,-1.6
CCCCN1/C(=C/c2cccc[n+]2C)Sc2cc(NC(C)=O)ccc21,-4.0,.,.,-25.5,-4.8,.
NS(=O)(=O)c1ccc(NC(=O)CN2C(=O)C3C4C=CC(C4)C3C2=O)cc1 (centres undefined),2.0,-4.8,1.6,-20.5,-3.4,2.8
COc1ccccc1C(=O)N=Nc1c(O)[nH]c2ccc([N+](=O)[O-])cc12,-2.7,14.4,60.4*,-28.4,.,4.2
Cc1ccc(S(=O)(=O)N2CCC(C(=O)N3CC(C)OC(C)C3)CC2)cc1 (centres undefined),7.6,.,.,-15.8,11.0,.
CS(=O)(=O)Nc1ccc(C(=O)Nc2ccccc2-c2ccccc2)cc1,-1.5,.,.,-5.9,6.4,.
COc1ccc(N2C(=O)C3CCCCC3C2=O)cc1NC(=O)c1ccccc1 (centres undefined),1.4,-12.5,0.2,12.5,-6.6,7.1
Cc1c(C(=O)Nc2ccccn2)sc2nc3n(c(=O)c12)CCC3,-12.8,.,.,-122.8,-86.4,.
CC(=O)CCCC(NS(=O)(=O)CCC(Cl)(Cl)Cl)c1ccccc1 (centres undefined),-6.9,.,.,-1.4,-17.3,.
CCC1=Nc2cc(C(=O)NCc3ccco3)ccc2Sc2ccc(Cl)cc21,22.4*,94.9*,20.4,45.3,15.6,73.2*
COc1cccc(-c2ccc(NC(=O)C3CCCN(Cc4ccc(CO)o4)C3)cc2)c1 (centres undefined),8.5,.,.,-27.6,-7.9,.
COc1ccc2ccccc2c1C(O)c1nccn1C (centres undefined),6.5,-5.4,59.4*,8.2,-13.4,38.0*
C=CCN(C(=O)CN1CCOCC1)c1nc(C)c(-c2ccccc2)s1,-12.3,-21.3,5.8,-27.4,3.0,26.7*
C/C(=N\NC(=O)c1nnn(-c2nonc2N)c1CN(C)c1ccccc1)c1ccccn1,38.4*,.,.,62.0*,88.4*,.
CC(C)(C)C(=O)/C(=C/c1ccncc1)n1cncn1,21.6,58.2*,90.9*,14.2,-58.0,74.5*
O=C(Nc1ccc2c(c1)OCO2)c1noc2c1CCCC2,3.4,.,.,-87.5,-3.8,.
COc1ccc(C(=O)NCc2nnc(SCC(=O)NC3CCCC3)o2)cc1,2.3,.,.,12.7,13.4,.
COc1cccc(/C=N/NC(=O)c2cc(-c3cccn3C)n[nH]2)c1O,-4.4,32.8,6.4,28.1,94.7*,10.4
CCC/C(O)=C1\C(=O)CC(C)(C)CC1=Nc1ccc(OC)cc1OC,14.4,86.4*,8.1,6.2,12.0,7.2
CCOc1ccc(/C=C2\SC(=S)N(CCCC(=O)NCCCN3CCOCC3)C2=O)cc1,0.0,.,.,0.1,84.4*,.
COc1ccc(-c2c[n+]3c(n2-c2ccccc2)SCC3)cc1OC,3.0,-31.2,46.2*,5.5,15.7,76.6*
Cc1cc(C)n(-c2nc(NCCN(C)C)c3c4c(sc3n2)CCCC4)n1,10.3,.,3.5,-25.2,115.9*,-3.5
Cc1nn(C)c(C)c1/C=C(/C(=O)C(C)C)n1cncn1,2.6,.,2.2,-24.6,-9.6,-5.5
SMILES,IEC-6 tox,APP 5UTR inh,Ba/F3 V617F tox,KLF5 inh,aSyn 5UTR inh,BaF3 parental
COc1ccc(NC(=O)c2cn(-c3ccccc3)nc2-c2ccncc2)cc1,-0.8,10.4,1.8,-33.5,-25.2,8.8
CC(C)c1ccc(/C=N/NC(=O)c2ccccc2Cl)cc1,21.0,61.4*,23.3,-9.4,-38.2,4.6
CC1(C)CC(N2CCN(c3ccccc3)CC2)=CC(=[N+]2CCCC2)C1,14.4,-8.6,85.4*,-3.7,-3.0,75.3*
O=C(Nc1ccc(F)cc1F)c1cccc(C(=O)Nc2ccc(F)cc2F)n1,-3.2,.,.,14.8,86.7*,.
COc1ccc(F)cc1CN1CCN(c2ncnc3scc(-c4ccccc4)c23)CC1,2.3,.,-1.3,-8.6,98.1*,0.0
C(#Cc1ccccc1)C[N+]1(CC#Cc2ccccc2)CCCCC1,-0.6,2.0,86.5*,12.0,27.7,69.4*
COc1ccc(-c2nc(C)ncc2-c2csc(C)n2)c(O)c1,-3.6,14.6,-1.5,-24.5,-1.4,4.8
Cc1ccc(NC(=S)N2CC(C)OC(C)C2)cc1C (centres undefined),-0.5,.,.,-38.0,.,.
COc1cc(C(=S)N2CCOCC2)cc(OC)c1OC(=O)c1ccc(F)cc1,-2.7,.,.,-27.3,5.1,.
COc1ccc(C)cc1NC(=O)CSc1nnc(-c2cc(C)[nH]n2)n1N,-6.2,.,.,-29.9,-2.0,.
N#CC(Sc1ccccn1)c1ccc(Cl)cc1 (centres undefined),1.8,12.5,26.0*,-18.4,-6.4,52.8*
CCOC(=O)C1(CCOc2ccccc2)CCN(Cc2ccc(O)c(Cl)c2)CC1,-2.3,.,.,-43.2,108.4*,.
CCn1ccnc1CN(C)C(=O)C1CCC(=O)N(Cc2cccc(F)c2)C1 (centres undefined),3.9,.,.,3.7,-2.6,.
Nc1ccn([C@@H]2O[C@H](CO)[C@@H](O)C2O)c(=O)n1 (some centres undefined),92.8*,.,74.8*,29.0,72.3*,72.0*
O=C(Cc1cccs1)NCc1ccccc1Br,-10.8,.,.,-43.6,-45.7,.
COc1ccccc1N=c1oc2cc(O)ccc2cc1C(N)=O,20.6,-5.1,31.8*,-56.9,-73.8,34.2*
O=C1C=C(N2CCCCC2)c2ccccc2C1=O,.,.,.,.,122.4*,.
CC1CCCC(NC(=O)CCNC(=O)c2ccc([N+](=O)[O-])cc2)C1C (centres undefined),-6.7,.,.,-32.9,-3.8,.
CN1c2ccccc2C(C)(C)C12C=Cc1cc(O)ccc1O2 (centres undefined),11.2,4.5,72.4*,-35.5,-12.5,62.9*
O=C(Nc1ccc(N2CCN(Cc3ccccc3F)CC2)cc1)c1ccccc1[N+](=O)[O-],-2.3,6.5,-2.9,-4.8,19.7,5.2
C=CCc1cc(Cl)ccc1OCCOCCNCCOC,1.2,5.5,-0.8,-20.2,20.3,9.2
N#Cc1ccc(-c2cn(-c3ccccc3)c3[n+]2CCCS3)cc1,-6.0,-7.8,-3.5,-21.6,3.4,2.2
COc1ccc(CCNC(=O)C(=O)NCC2OCCN2C(=O)c2ccc(Cl)cc2)cc1 (centres undefined),-2.4,.,.,-17.5,30.4,.
Cc1ccc(-n2nc3c(c2NC(=O)CC(C)C)CS(=O)(=O)C3)cc1,6.6,.,.,-4.2,25.0,.
O=C(c1nn2c(C(F)(F)F)cc(-c3ccco3)nc2c1Br)N1CCCc2ccccc21,-1.3,1.2,-0.7,-3.3,92.9*,0.1
CC(=O)c1sc2c(c1N)c(=O)[nH]c(=O)n2-c1ccccc1,5.3,.,.,-14.5,14.6,.
COc1cc(OC)c(C2N(C)c3ccccc3N2C)cc1OC,-2.2,-10.8,53.1*,23.7,-6.0,58.8*
O=C(NCCc1cccs1)c1ccc(Cl)cc1,-2.7,.,-0.9,-76.5,21.3,5.8
